Measurements as given in PubChem BioAssay (NCATS).
Values joined by “and” are separate entries in the source; they are usually repeats but may differ in a detail not shown here. Equal entries are not always repeated. Inconclusive results are not listed. Active and inactive are the calls of the source. Unless noted, the call rests on the fitted dose curve; in most records, active means well fitted curve in the direction sought with a large enough effect; inconclusive means small, poorly fitted or top-dose-only effect, or another doubt; inactive means no such curve, though single readings can be large; an effect the other way counts as inactive or inconclusive.

What was measured:
[1] = Primary qHTS for inhibitors of nuclear receptor binding SET domain protein 2 (NSD2) in an isogenic RCH-ACV NSD2 p.E1099K mutant (9B) (AID 1645876); further: potency means the concentration at half of the fitted maximal effect; nearly all actives have a fitted effect of over 70% in size
[2] = Primary qHTS for inhibitors of nuclear receptor binding SET domain protein 2 (NSD2) in an RCH-ACV wild type WT cells (2C) (AID 1645877); further: potency means the concentration at half of the fitted maximal effect; nearly all actives have a fitted effect of over 70% in size
[3] = target: Glutathione peroxidase 1 (Homo sapiens) (UniProt P07203); test: Primary qHTS Assay for Inhibitors of Recombinant Selenoprotein Glutathione Peroxidase 1 (GPX1) (AID 1845191); further: nearly all actives have a fitted effect of over 65% in size
Procedure, shortened: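 GR-coupled readout: NADPH consumption tracked by fluorescence, ex 340/em 450 nm, at t=0 and after 15 min at RT. Final mix 10 nM GPX1, 1 mM GSH, 0.5 mM CHP, 0.5 mM NADPH, 100 nM GR, 0.01% BSA, following 30 min enzyme–compound preincubation.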

[4] = target: Phospholipid hydroperoxide glutathione peroxidase GPX4 (Homo sapiens) (UniProt P36969); test: Primary qHTS Assay for Inhibitors of Recombinant Selenoprotein Glutathione Peroxidase 4 (GPX4) (AID 1845192); details: outcome: dose series up to 50 µM unless noted; further: on the % scale 0 is the no-effect control and ±100 the full control effect; nearly all actives have a fitted effect of over 65% in size
Procedure, shortened: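 Steps: GPX4 plus compound, 30 min RT; add GR/GSH/NADPH master mix; start with cumene hydroperoxide; read 340/450 nm fluorescence at 0 and 15 min. Finals were 200 nM GPX4, 1 mM GSH, 0.5 mM CHP, 0.5 mM NADPH, 100 nM GR.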

[5] = qHTS drug screen for cell cycle checkpoint inhibitors in PARPi-resistant BRCA-mutant ovarian cancer cell lines. (AID 1963452; calls by dose curve); details: PEO1/OlaR viability, CellTiter-Glo luminescence, 96 h, stronger effect = lower value
Procedure, shortened: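 PEO1, PEO4 and PEO1/OlaR ovarian cancer cells, 600 per well, exposed 96 h at 37C to a dilution series. Viability read by CellTiter-Glo luminescence, normalized to DMSO and empty wells; activity summarized as Z-AUC.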

[6] = qHTS assay to identify inhibitors of the type 1 interferon - major histocompatibility complex class I in skeletal muscle: Counter screen cell viability and HiBit confirmation (AID 1347412); details: iHSKM muscle cells + IFN-b, HiBiT or CellTiter-Glo, 24 h, at 45.9 µM (top of the series); further: on the % scale 0 is the no-effect control and ±100 the full control effect; nearly all actives have a fitted effect of over 60% in size
Procedure, shortened: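 CRISPR HLA-B*08:01-HiBit immortalized human myoblasts (C25cl48) stimulated with 4 ng/ml IFN-beta and compounds (12-point 1:3, top 46 uM final) for 24 h at 37 C. Duplicate plates read by HiBit lytic luminescence or CellTiter Glo ATP.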

[7] = Validation of Assay for Modulators of Lamin A Splicing (AID 1459; active means well fitted curve in the direction sought with a large enough effect in the signal ratio; the % refers to the signal ratio;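 further: cells exposed to compound for two days before reading; 0% is about no effect; ratio rise marks activators and ratio drop marks inhibitors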)
Procedure, shortened: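 S3 HeLa stably expressing lamin A-EGFP splicing minigene and DsRed2, 600 cells/well in Opti-MEM with 2% FBS, treated 48 h at 37C; laser-scanning cytometry gives GFP/RFP total intensity ratio; ancitabine positive control, 0.5% DMSO vehicle.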

[8] = qHTS Assay for Lipid Storage Modulators (AID 1519; calls by dose curve; on activity change, negative = inhibition: on the % scale 0 is the no-effect control and ±100 the full control effect); details: Drosophila S3 cells, BODIPY lipid droplet/cell ratio, laser cytometry, cells loaded with oleic acid; for activity change, negative = inhibition: at 57.5 µM (top of the series)
Procedure, shortened: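 Cells seeded at 5,000 per well were treated with compounds over a concentration series and loaded with oleic acid (400 uM, as added). Lipid droplet fluorescence (488 nm excitation, 500-530 nm channel) was read by laser-scanning cytometry and normalized to 20 uM Triacsin C.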

[9] = target: DNA repair nuclease/redox regulator APEX1 (Homo sapiens) (UniProt P27695); test: qHTS Validation Assay for Inhibitors of the Human Apurinic/apyrimidinic Endonuclease 1 (APE1) (AID 1705;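 further: TAMRA fluorescence gain over two minutes as APE1 cuts a quenched THF abasic duplex; on the % scale 0 is the no-effect control and ±100 the full control effect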)
Procedure, shortened: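 Fluorogenic double-stranded THF abasic-site substrate (5'-TAMRA/3'-BHQ-2), 50 nM final. Enzyme preincubated with compound 15 min at room temperature, then substrate added. Kinetic fluorescence (ex 525/em 598 nm) read three times at 60 s intervals; activity taken as third-minus-first read difference.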

[10] = Counterscreen for APE1 Inhibitors: Fluorescent Dye Displacement Validation Assay (AID 1707);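 further: plate controls were ThO with dsDNA and no compound for no effect and ThO without dsDNA for full effect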
Procedure, shortened: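 Counterscreen flags promiscuous DNA binders: compounds displacing ThO from duplex DNA (abasic THF site, 50 nM) reduce 540 nm emission (480 nm excitation). ThO 250 nM final; Tris-HCl pH 7.5 with NaCl, MgCl2 and Tween-20.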

[11] = target: Endonuclease 4 (Escherichia coli (strain K12)) (UniProt P0A6C1); test: Counterscreen for APE1 Inhibitors: qHTS Validation Assay for Inhibitors of Endonuclease IV (AID 1708); further: on the % scale 0 is the no-effect control and ±100 the full control effect
Procedure, shortened: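 Read-out: fluorescence rise (ex 525/em 598 nm) from incision of a TAMRA/BHQ-2 double-stranded THF abasic-site substrate (50 nM), measured kinetically; third-minus-first read difference gave reaction progress. Enzyme 2 nM.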

[12] = qHTS for differential inhibitors of proliferation of Plasmodium falciparum line Dd2 (AID 1882); details: Potency: Plasmodium falciparum Dd2 proliferation inhibition;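 further: compound exposure of 72 h on infected erythrocytes; plate controls were DMSO vehicle for no effect and 0.29 µM artemisinin for full effect; nearly all actives have a fitted effect of over 65% in size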
Procedure, shortened: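 RBC culture, 0.3% parasitemia / 2.5% Hct final; cpd added by pin tool in DMSO; 72 h, 37 C, 5% CO2; lysis buffer + SYBR Green I, o/n RT dark; FI 485/535; norm. to artemisinin 0.29 uM and DMSO.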

[13] = target: ATP-dependent DNA helicase Q1 (Homo sapiens) (UniProt P46063); test: qHTS Validation Assay for Inhibitors of RecQ-Like Dna Helicase 1 (RECQ1) (AID 2353);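 further: plate controls were DMSO vehicle for no effect and enzyme-free control for full effect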
Procedure, shortened: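 RECQ1T1 50 nM; forked duplex (20 bp + 30-nt ss tails) 200 nM, ATP 2 mM final; pH 8.0, 2 mM MgCl2, 2.5 ug/ml poly(dI-dC); 15 min compound preincubation; discontinuous kinetic read over 2 h at RT.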

[14] = Validation screen for small molecules that induce DNA re-replication in MCF 10A normal breast cells (AID 463097); further: 0% is about no effect; nearly all actives have a fitted effect of over 60% in size
Procedure, shortened: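 MCF 10A cells exposed to compound 48 hr at 37 C, 5% CO2, then Hoechst-stained 40 min. Laser-scanning imaging of nuclear DNA content (405 nm ex, 500-530 nm em); re-replication scored as rise in nuclei with elevated fluorescence intensity.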

[15] = target: M-phase phosphoprotein 8 (Homo sapiens) (UniProt Q99549); test: qHTS Validation Assay for Inhibitors for MPP8 Chromodomain Interactions with Methylated Histone Tails (AID 488949); further: nearly all actives have a fitted effect of over 55% in size; further: potency means the concentration at half of the fitted maximal effect; on activity change, negative = inhibition: top concentration of the series differs between compounds; on the % scale 0 is the no-effect control and ±100 the full control effect
Procedure, shortened: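 MPP8 (50 nM) was pre-bound to 50 nM biotinylated H3(1-18)K9me3 peptide in PBS pH 7.4 with 0.01% Tween-20. Compounds were then added for 30 min at room temperature, and complex disruption was read by AlphaScreen with streptavidin donor and nickel-chelate acceptor beads.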

[16] = target: Transient receptor potential cation channel subfamily V member 1 (Homo sapiens) (UniProt Q8NER1); test: HTS Assay for Compounds that Act as Enhancers of the Vanilloid Receptor 1 (AID 488979); further: 0% is about no effect
Procedure, shortened: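 TRPV1 cells loaded with Fluo-8 calcium dye; compound added and Ca2+ signal (ex 480/em 520 nm) followed 3 min, then capsaicin at EC20 added and read 2 more min to detect enhancement.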

[17] = target: Thyrotropin receptor (Homo sapiens) (UniProt P16473); test: qHTS Assay for Antagonists of the Thyroid Stimulating Hormone Receptor (AID 488980); further: 0% is about no effect
Procedure, shortened: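 TSHR-transfected HEK293 cells (2000/well) in HEPES-buffered HBSS with 70 uM RO 20-1724 were stimulated with 4 nM TSH (EC80, final) in the presence of compound. cAMP was measured by HTRF competition after lysis and 30 min at RT.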

[18] = target: Galactokinase (Homo sapiens) (UniProt P51570); test: qHTS Validation Assay for Inhibitors of Human Galactokinase (GALK) (AID 493189); further: 0% is about no effect
Procedure, shortened: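 GALK (5 nM) with 35 uM ATP and 100 uM galactose in HEPES pH 8.0 with MgCl2, NaCl, DTT and BSA. Reaction ran 1 h at room temperature. Residual ATP read by Kinase-Glo Plus luminescence.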

[19] = Validation screen for small molecules that induce DNA re-replication in SW480 colon adenocarcinoma cells (AID 504364); further: 0% is about no effect
Procedure, shortened: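 Hoechst-stained SW480 nuclei, imaged at 405 nm excitation after 48 hr compound exposure, were counted for elevated DNA content as the re-replication signal.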

[20] = measured here: PEO1 parental Z-AUC
[21] = measured here: cell count channel max response
[22] = measured here: lipid channel max response

Chain of Transient receptor potential cation channel subfamily V member 1 (Homo sapiens) (Q8NER1 whole entry, looked up): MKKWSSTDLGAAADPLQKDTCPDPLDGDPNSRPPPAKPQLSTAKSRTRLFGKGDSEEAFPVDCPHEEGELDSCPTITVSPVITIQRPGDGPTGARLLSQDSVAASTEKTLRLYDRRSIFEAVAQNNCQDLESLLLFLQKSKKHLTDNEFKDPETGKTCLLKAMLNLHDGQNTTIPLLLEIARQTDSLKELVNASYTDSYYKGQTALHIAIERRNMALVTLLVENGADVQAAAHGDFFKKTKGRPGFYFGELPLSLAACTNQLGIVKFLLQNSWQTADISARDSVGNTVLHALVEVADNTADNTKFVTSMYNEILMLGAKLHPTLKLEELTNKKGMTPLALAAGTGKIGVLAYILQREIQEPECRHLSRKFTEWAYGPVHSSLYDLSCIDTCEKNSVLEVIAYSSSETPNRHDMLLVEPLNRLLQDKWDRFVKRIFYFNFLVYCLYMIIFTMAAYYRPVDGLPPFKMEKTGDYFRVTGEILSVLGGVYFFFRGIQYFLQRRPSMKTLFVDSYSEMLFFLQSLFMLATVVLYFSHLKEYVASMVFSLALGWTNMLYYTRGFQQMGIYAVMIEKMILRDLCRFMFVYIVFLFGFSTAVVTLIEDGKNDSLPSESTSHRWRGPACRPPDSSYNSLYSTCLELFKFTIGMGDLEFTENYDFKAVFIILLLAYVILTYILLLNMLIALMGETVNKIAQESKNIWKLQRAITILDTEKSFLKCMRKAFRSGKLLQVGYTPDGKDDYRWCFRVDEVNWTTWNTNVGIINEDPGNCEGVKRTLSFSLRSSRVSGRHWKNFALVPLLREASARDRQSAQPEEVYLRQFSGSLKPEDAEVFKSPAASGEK
Chain of M-phase phosphoprotein 8 (Homo sapiens) (Q99549 whole entry, looked up): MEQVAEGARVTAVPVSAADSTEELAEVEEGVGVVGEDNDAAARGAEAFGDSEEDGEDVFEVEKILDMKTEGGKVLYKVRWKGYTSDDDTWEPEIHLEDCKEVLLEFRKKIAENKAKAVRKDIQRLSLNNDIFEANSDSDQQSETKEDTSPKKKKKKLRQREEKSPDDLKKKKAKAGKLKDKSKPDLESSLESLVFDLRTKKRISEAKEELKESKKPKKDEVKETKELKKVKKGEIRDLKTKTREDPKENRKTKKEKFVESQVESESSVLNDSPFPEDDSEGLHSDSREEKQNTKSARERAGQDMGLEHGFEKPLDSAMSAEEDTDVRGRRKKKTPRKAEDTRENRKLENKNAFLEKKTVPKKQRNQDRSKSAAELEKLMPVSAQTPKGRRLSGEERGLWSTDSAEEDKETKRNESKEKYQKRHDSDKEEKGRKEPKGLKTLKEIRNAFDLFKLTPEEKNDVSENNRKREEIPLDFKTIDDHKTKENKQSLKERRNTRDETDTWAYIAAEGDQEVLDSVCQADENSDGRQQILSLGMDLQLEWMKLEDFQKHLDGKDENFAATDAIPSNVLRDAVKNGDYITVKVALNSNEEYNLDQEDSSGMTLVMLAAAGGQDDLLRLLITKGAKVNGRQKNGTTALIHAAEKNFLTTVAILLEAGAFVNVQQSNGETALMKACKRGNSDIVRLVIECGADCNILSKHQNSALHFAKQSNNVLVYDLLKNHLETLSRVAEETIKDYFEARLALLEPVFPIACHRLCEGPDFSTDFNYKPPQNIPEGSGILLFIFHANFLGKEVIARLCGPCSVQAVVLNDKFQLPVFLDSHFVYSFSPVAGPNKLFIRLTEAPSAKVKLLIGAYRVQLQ
Chain of DNA repair nuclease/redox regulator APEX1 (Homo sapiens) (P27695 whole entry, looked up): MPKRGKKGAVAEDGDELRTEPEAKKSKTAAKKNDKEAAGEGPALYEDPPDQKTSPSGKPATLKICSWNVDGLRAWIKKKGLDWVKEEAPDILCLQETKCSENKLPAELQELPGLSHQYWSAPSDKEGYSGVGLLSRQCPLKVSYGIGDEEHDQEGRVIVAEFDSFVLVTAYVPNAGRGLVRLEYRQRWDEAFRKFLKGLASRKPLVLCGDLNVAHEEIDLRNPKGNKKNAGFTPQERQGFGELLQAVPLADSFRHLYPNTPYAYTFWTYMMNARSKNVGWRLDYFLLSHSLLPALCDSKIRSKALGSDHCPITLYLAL
Chain of Galactokinase (Homo sapiens) (P51570 whole entry, looked up): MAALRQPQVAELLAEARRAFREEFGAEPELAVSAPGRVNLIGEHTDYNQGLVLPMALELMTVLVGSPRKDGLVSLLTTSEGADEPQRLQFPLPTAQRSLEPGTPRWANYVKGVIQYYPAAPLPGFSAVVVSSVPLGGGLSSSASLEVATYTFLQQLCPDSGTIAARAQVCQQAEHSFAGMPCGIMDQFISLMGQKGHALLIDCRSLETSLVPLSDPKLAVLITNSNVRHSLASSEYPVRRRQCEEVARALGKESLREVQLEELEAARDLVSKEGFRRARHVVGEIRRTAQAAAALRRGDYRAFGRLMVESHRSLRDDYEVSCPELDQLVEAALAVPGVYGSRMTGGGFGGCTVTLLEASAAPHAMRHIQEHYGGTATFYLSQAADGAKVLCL
Chain of Phospholipid hydroperoxide glutathione peroxidase GPX4 (Homo sapiens) (P36969 whole entry, looked up): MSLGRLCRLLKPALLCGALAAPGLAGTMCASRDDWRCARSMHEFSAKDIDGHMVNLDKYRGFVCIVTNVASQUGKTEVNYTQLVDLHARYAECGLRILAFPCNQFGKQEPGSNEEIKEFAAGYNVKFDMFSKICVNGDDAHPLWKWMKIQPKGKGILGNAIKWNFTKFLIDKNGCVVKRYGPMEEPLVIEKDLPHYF
Chain of Thyrotropin receptor (Homo sapiens) (P16473 whole entry, looked up): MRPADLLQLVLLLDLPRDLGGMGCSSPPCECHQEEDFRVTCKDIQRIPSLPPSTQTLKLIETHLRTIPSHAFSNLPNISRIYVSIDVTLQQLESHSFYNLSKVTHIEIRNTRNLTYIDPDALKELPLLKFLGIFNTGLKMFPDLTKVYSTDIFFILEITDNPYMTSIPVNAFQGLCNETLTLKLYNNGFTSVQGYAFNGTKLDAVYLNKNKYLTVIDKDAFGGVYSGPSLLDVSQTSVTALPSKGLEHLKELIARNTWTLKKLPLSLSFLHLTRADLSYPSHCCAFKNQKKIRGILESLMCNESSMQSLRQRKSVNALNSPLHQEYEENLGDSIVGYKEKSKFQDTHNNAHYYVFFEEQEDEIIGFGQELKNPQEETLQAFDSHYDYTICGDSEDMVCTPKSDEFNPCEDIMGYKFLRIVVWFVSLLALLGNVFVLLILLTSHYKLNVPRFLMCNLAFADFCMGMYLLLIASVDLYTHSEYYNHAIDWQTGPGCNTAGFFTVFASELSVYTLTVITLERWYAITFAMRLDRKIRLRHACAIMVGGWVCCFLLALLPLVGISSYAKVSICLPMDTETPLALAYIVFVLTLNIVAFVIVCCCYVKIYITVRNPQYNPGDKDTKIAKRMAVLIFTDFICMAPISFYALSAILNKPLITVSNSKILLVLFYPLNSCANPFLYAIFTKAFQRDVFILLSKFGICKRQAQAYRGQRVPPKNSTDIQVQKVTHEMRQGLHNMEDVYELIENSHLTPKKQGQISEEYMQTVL
Chain of ATP-dependent DNA helicase Q1 (Homo sapiens) (P46063 whole entry, looked up): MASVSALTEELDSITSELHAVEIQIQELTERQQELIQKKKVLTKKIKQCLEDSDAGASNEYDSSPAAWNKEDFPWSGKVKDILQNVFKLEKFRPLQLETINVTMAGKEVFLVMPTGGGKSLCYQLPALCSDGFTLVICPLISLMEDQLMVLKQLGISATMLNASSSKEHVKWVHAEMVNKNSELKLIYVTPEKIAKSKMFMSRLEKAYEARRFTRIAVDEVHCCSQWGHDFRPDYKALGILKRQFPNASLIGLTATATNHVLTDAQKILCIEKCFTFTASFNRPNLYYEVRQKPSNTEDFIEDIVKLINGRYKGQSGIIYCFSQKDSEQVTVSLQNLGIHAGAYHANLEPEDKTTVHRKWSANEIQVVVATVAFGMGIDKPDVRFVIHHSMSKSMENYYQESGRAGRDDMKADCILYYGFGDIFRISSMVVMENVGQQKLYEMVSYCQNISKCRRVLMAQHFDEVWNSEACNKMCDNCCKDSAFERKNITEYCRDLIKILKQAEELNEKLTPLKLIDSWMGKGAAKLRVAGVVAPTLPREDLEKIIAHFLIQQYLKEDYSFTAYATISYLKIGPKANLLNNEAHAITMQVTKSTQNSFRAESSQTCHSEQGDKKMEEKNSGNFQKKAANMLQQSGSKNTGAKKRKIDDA
Chain of Glutathione peroxidase 1 (Homo sapiens) (P07203 whole entry, looked up): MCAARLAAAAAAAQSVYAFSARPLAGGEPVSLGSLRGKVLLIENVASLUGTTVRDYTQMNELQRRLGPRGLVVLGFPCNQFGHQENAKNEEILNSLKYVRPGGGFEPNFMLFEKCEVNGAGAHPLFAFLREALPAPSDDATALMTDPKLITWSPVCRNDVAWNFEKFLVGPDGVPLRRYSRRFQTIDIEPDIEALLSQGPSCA

Cn1cc(-c2ccc(-c3cncc(Cl)c3N3CCC4(CCNC4=O)CC3)cc2)cn1
active: Potency [1] 8.33 µM | Potency [2] 0.833 µM
-0.614: Z-AUC [5, 20]
-1.18: Z-AUC ([5]; measured here: PEO4 Z-AUC)
inactive: Potency [3] | Potency [4] | Z-AUC [5] -1.1 | activity change, negative = inhibition ([6]; Viability) -3.23%

N=C1Sc2ccccc2C2=NCCCN12
-8.77%: max response [8, 22]
active: Potency [15] 10 µM
-6.86%: max response [8, 21]
inactive: outcome [7] | activity change, negative = inhibition [8] -3.51% | Potency [9] | Potency [10] | outcome [11] | Potency [12] | Potency [13] | outcome [14] | outcome [16] | outcome [17] | outcome [18] | outcome [19]

Cc1ccccc1N1CCN(S(=O)(=O)C[C@]23CCC(CC2NC(=O)[C@@H](N)CCS(C)(=O)=O)C3(C)C)CC1 (stereo partly drawn)
inactive: outcome [7] | activity change, negative = inhibition [8] 0.353% | Potency [9] | Potency [10] | Potency [13] | outcome [14] | outcome [16] | outcome [17] | outcome [18] | outcome [19]
-14.5%: max response [8, 21]
-10.9%: max response [8, 22]

COc1nc(OCc2cccc(-c3ccccc3)c2C)ccc1CNCCNC(C)=O
active: Potency [1] 7.42 µM | Potency [2] 7.42 µM
inactive: Potency [3] | Potency [4] | Z-AUC [5] -0.638 | activity change, negative = inhibition ([6]; HiBiT) -16.7%
-0.574: Z-AUC ([5]; measured here: PEO4 Z-AUC)
-0.646: Z-AUC [5, 20]

O=C(O)CC[C@H](NC(=O)c1ccccc1C(=O)O)C(=O)O
34.2%: max response [8, 21]
inactive: outcome [7] | activity change, negative = inhibition [8] -0.627% | Potency [9] | Potency [10] | outcome [11] | Potency [12] | Potency [13] | outcome [14] | Potency [15] | outcome [16] | outcome [17] | outcome [18] | outcome [19]
31.2%: max response [8, 22]

OC[C@H]1O[C@@H](n2cnc3c(Nc4ccccc4)ncnc32)[C@H](O)[C@H]1O
inactive: outcome [7] | Potency [9] | Potency [10] | outcome [11] | Potency [12] | Potency [13] | outcome [14] | Potency [15] | outcome [16] | outcome [17] | outcome [18] | outcome [19]

C=C1/C(=C\C=C2/CCC[C@]3(C)[C@@H]([C@H](C)CCCC(C)(C)O)CC[C@@H]23)C[C@@H](O)C[C@@H]1O
active: Potency [1] 20.9 µM and 18.6 µM | Potency [2] 16.6 µM
0.77 and 1.19: Z-AUC ([5]; measured here: PEO4 Z-AUC)
inactive: Potency [4] | Z-AUC [5] 0.612 and 1.13 | activity change, negative = inhibition ([6]; HiBiT) -12.1% | activity change, negative = inhibition ([6]; Viability) -5.56%
0.475 and 0.837: Z-AUC [5, 20]

CN1C(=O)CCC1c1cccnc1 (stereo not drawn)
-1.85%: max response [8, 21]
inactive: outcome [7] | activity change, negative = inhibition [8] 10.8% | Potency [9] | Potency [10] | outcome [11] | Potency [12] | Potency [13] | outcome [14] | Potency [15] | outcome [16] | outcome [17] | outcome [18] | outcome [19]
10.6%: max response [8, 22]
